# According to PMC11006913:
# Numbering of substitutions follows the chain as printed.
# Experiments:
# Experiment in all cases: PBM; 200 nM protein, PBS
# Conditions in all cases: dsDNA, one strand shown
# PAX4 [1] = biological target: T1, PAX4 (Homo sapiens, UniProt O43316 9-242, R200K)
# T1 sequence: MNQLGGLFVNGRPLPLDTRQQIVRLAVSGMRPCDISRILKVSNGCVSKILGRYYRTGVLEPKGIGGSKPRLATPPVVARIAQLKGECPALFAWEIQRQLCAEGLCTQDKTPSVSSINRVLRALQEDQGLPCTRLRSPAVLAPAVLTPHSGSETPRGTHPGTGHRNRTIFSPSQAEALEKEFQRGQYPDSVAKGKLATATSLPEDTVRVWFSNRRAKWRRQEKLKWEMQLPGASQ
# PAX4 [2] = biological target: T2, PAX4 (Homo sapiens, UniProt O43316 9-242)
# T2 sequence: T1 sequence with K192R
# HOXA2 [3] = biological target: HOXA2 (Homo sapiens, UniProt O43364 129-215, R185T)
# HOXA2 (Homo sapiens, UniProt O43364 129-215, R185T), sequence (O43364 129-215 R185T): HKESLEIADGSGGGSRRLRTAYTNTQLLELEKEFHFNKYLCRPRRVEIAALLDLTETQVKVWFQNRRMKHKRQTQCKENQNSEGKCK
# PAX4 [4] = biological target: T3, PAX4 (Homo sapiens, UniProt O43316 9-242, R200Q)
# T3 sequence: T1 sequence with K192Q
# HOXA2 [5] = biological target: HOXA2 (Homo sapiens, UniProt O43364 129-215, R185K)
# HOXA2 (Homo sapiens, UniProt O43364 129-215, R185K), sequence (O43364 129-215 R185K): as the sequence (O43364 129-215 R185T) above, with T57K counted along it
# PAX4 [6] = biological target: T4, PAX4 (Homo sapiens, UniProt O43316 9-242, F177V)
# T4 sequence: T1 sequence with F169V, K192R
# PAX4 [7] = biological target: T5, PAX4 (Homo sapiens, UniProt O43316 9-242, F177Y)
# T5 sequence: T1 sequence with F169Y, K192R
# PAX4 [8] = biological target: T6, PAX4 (Homo sapiens, UniProt O43316 9-242, R227W)
# T6 sequence: T1 sequence with K192R, R219W
# HOXA2 [9] = biological target: HOXA2 (Homo sapiens, UniProt O43364 129-215, Y150S)
# HOXA2 (Homo sapiens, UniProt O43364 129-215, Y150S), sequence (O43364 129-215 Y150S): as the sequence (O43364 129-215 R185T) above, with Y22S, T57R counted along it
# HOXA2 [10] = biological target: HOXA2 (Homo sapiens, UniProt O43364 129-215)
# HOXA2 (Homo sapiens, UniProt O43364 129-215), sequence (O43364 129-215): as the sequence (O43364 129-215 R185T) above, with T57R counted along it
# ALX3 [11] = biological target: ALX3 (Homo sapiens, UniProt O95076 139-225, N203Q)
# ALX3 (Homo sapiens, UniProt O95076 139-225, N203Q), sequence (O95076 139-225 N203Q): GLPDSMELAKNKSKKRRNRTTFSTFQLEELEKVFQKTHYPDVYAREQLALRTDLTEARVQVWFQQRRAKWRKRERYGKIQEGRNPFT
# NKX2-6 [12] = biological target: T7, NKX2-6 (Homo sapiens, UniProt A6NCS4 118-204)
# T7 sequence: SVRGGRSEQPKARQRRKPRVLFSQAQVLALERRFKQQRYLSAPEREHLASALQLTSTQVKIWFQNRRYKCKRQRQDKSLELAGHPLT
# ALX3 [13] = biological target: ALX3 (Homo sapiens, UniProt O95076 139-225)
# ALX3 (Homo sapiens, UniProt O95076 139-225), sequence (O95076 139-225): as the sequence (O95076 139-225 N203Q) above, with Q65N counted along it
# ALX3 [14] = biological target: ALX3 (Homo sapiens, UniProt O95076 139-225, L168Q)
# ALX3 (Homo sapiens, UniProt O95076 139-225, L168Q), sequence (O95076 139-225 L168Q): as the sequence (O95076 139-225 N203Q) above, with L30Q, Q65N counted along it
# NKX2-6 [15] = biological target: T8, NKX2-6 (Homo sapiens, UniProt A6NCS4 118-204, F151L)
# T8 sequence: T7 sequence with F34L
# ALX3 [16] = biological target: ALX3 (Homo sapiens, UniProt O95076 139-225, L168V)
# ALX3 (Homo sapiens, UniProt O95076 139-225, L168V), sequence (O95076 139-225 L168V): as the sequence (O95076 139-225 N203Q) above, with L30V, Q65N counted along it
# ALX3 [17] = biological target: ALX3 (Homo sapiens, UniProt O95076 139-225, N203S)
# ALX3 (Homo sapiens, UniProt O95076 139-225, N203S), sequence (O95076 139-225 N203S): as the sequence (O95076 139-225 N203Q) above, with Q65S counted along it
# PITX2 = PITX2 (Homo sapiens, UniProt Q99697 72-157)
# MSX2 [18] = biological target: MSX2 (Homo sapiens, UniProt P35548 130-214, R199I)
# MSX2 (Homo sapiens, UniProt P35548 130-214, R199I), sequence (P35548 130-214 R199I): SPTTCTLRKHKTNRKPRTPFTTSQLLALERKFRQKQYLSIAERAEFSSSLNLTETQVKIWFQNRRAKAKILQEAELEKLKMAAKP
# MSX2 [19] = biological target: MSX2 (Homo sapiens, UniProt P35548 130-214)
# MSX2 (Homo sapiens, UniProt P35548 130-214), sequence (P35548 130-214): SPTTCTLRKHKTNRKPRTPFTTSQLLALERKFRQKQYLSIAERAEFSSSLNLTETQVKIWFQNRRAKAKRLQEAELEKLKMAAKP
# MSX2 [20] = biological target: MSX2 (Homo sapiens, UniProt P35548 130-214, F161Y)
# MSX2 (Homo sapiens, UniProt P35548 130-214, F161Y), sequence (P35548 130-214 F161Y): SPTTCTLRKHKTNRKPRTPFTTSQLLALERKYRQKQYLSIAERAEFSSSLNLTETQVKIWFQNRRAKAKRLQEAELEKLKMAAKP
# HOXD13 [21] = biological target: HOXD13 (Homo sapiens, UniProt P35453 263-343, T313R)
# HOXD13 (Homo sapiens, UniProt P35453 263-343, T313R), sequence (P35453 263-343 T313R): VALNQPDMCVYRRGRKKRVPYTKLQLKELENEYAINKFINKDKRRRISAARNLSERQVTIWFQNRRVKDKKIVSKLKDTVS
# HOXD13 [22] = biological target: HOXD13 (Homo sapiens, UniProt P35453 263-343)
# HOXD13 (Homo sapiens, UniProt P35453 263-343), sequence (P35453 263-343): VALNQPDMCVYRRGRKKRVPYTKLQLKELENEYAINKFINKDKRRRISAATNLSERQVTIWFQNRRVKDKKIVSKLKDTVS
# HOXD13 [23] = biological target: HOXD13 (Homo sapiens, UniProt P35453 263-343, T313A)
# HOXD13 (Homo sapiens, UniProt P35453 263-343, T313A), sequence (P35453 263-343 T313A): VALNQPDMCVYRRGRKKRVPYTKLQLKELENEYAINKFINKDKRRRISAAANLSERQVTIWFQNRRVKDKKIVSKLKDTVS
# HOXC9 = HOXC9 (Homo sapiens, UniProt P31274 178-260, R222W)
# HOXC9, sequence (P31274 178-260 R222W): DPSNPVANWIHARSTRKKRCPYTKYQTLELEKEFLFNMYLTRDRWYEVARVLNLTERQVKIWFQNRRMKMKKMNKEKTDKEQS
sequence,measurement,setting,value
CGGAGCCG,binding signal,PAX4 [1],"9.19 upbm affinity estimate (log intensity, higher = more binding, comparable within an allelic series)"
same,binding signal,PAX4 [2],"9.38 upbm affinity estimate (log intensity, higher = more binding, comparable within an allelic series)"
same,binding signal,HOXA2 [3],"7.43 upbm affinity estimate (log intensity, higher = more binding, comparable within an allelic series)"
same,binding signal,PAX4 [4],"9.24 upbm affinity estimate (log intensity, higher = more binding, comparable within an allelic series)"
same,binding signal,HOXA2 [5],"10.1 upbm affinity estimate (log intensity, higher = more binding, comparable within an allelic series)"
same,binding signal,PAX4 [6],"9.03 upbm affinity estimate (log intensity, higher = more binding, comparable within an allelic series)"
same,binding signal,PAX4 [7],"9.04 upbm affinity estimate (log intensity, higher = more binding, comparable within an allelic series)"
same,binding signal,PAX4 [8],"9.09 upbm affinity estimate (log intensity, higher = more binding, comparable within an allelic series)"
same,binding signal,HOXA2 [9],"10.4 upbm affinity estimate (log intensity, higher = more binding, comparable within an allelic series)"
same,binding signal,HOXA2 [10],"7.23 upbm affinity estimate (log intensity, higher = more binding, comparable within an allelic series)"
CGGTACCG,binding signal,PAX4 [1],"9.38 upbm affinity estimate (log intensity, higher = more binding, comparable within an allelic series)"
same,binding signal,PAX4 [2],"9.43 upbm affinity estimate (log intensity, higher = more binding, comparable within an allelic series)"
same,binding signal,HOXA2 [3],"7.62 upbm affinity estimate (log intensity, higher = more binding, comparable within an allelic series)"
same,binding signal,ALX3 [11],"7.72 upbm affinity estimate (log intensity, higher = more binding, comparable within an allelic series)"
same,binding signal,NKX2-6 [12],"9.13 upbm affinity estimate (log intensity, higher = more binding, comparable within an allelic series)"
same,binding signal,PAX4 [4],"9.37 upbm affinity estimate (log intensity, higher = more binding, comparable within an allelic series)"
same,binding signal,HOXA2 [5],"10.4 upbm affinity estimate (log intensity, higher = more binding, comparable within an allelic series)"
same,binding signal,PAX4 [6],"9.37 upbm affinity estimate (log intensity, higher = more binding, comparable within an allelic series)"
same,binding signal,ALX3 [13],"7.9 upbm affinity estimate (log intensity, higher = more binding, comparable within an allelic series)"
same,binding signal,PAX4 [7],"9.28 upbm affinity estimate (log intensity, higher = more binding, comparable within an allelic series)"
same,binding signal,ALX3 [14],"7.73 upbm affinity estimate (log intensity, higher = more binding, comparable within an allelic series)"
same,binding signal,NKX2-6 [15],"9.24 upbm affinity estimate (log intensity, higher = more binding, comparable within an allelic series)"
same,binding signal,ALX3 [16],"7.69 upbm affinity estimate (log intensity, higher = more binding, comparable within an allelic series)"
same,binding signal,PAX4 [8],"9.32 upbm affinity estimate (log intensity, higher = more binding, comparable within an allelic series)"
same,binding signal,HOXA2 [9],"10.4 upbm affinity estimate (log intensity, higher = more binding, comparable within an allelic series)"
same,binding signal,ALX3 [17],"7.78 upbm affinity estimate (log intensity, higher = more binding, comparable within an allelic series)"
same,binding signal,HOXA2 [10],"7.54 upbm affinity estimate (log intensity, higher = more binding, comparable within an allelic series)"
GCCCAGCC,binding signal,PAX4 [1],"9.23 upbm affinity estimate (log intensity, higher = more binding, comparable within an allelic series)"
same,binding signal,PAX4 [2],"9.33 upbm affinity estimate (log intensity, higher = more binding, comparable within an allelic series)"
same,binding signal,PAX4 [4],"9.24 upbm affinity estimate (log intensity, higher = more binding, comparable within an allelic series)"
same,binding signal,PITX2,"7.91 upbm affinity estimate (log intensity, higher = more binding, comparable within an allelic series)"
same,binding signal,PAX4 [6],"9.15 upbm affinity estimate (log intensity, higher = more binding, comparable within an allelic series)"
same,binding signal,PAX4 [7],"9.11 upbm affinity estimate (log intensity, higher = more binding, comparable within an allelic series)"
same,binding signal,PAX4 [8],"9.23 upbm affinity estimate (log intensity, higher = more binding, comparable within an allelic series)"
CCGGGGGA,binding signal,PAX4 [1],"9.19 upbm affinity estimate (log intensity, higher = more binding, comparable within an allelic series)"
same,binding signal,PAX4 [2],"9.35 upbm affinity estimate (log intensity, higher = more binding, comparable within an allelic series)"
same,binding signal,MSX2 [18],"9.52 upbm affinity estimate (log intensity, higher = more binding, comparable within an allelic series)"
same,binding signal,PAX4 [4],"9.16 upbm affinity estimate (log intensity, higher = more binding, comparable within an allelic series)"
same,binding signal,PAX4 [6],"9.14 upbm affinity estimate (log intensity, higher = more binding, comparable within an allelic series)"
same,binding signal,MSX2 [19],"9.61 upbm affinity estimate (log intensity, higher = more binding, comparable within an allelic series)"
same,binding signal,PAX4 [7],"9.09 upbm affinity estimate (log intensity, higher = more binding, comparable within an allelic series)"
same,binding signal,MSX2 [20],"9.5 upbm affinity estimate (log intensity, higher = more binding, comparable within an allelic series)"
same,binding signal,PAX4 [8],"9.22 upbm affinity estimate (log intensity, higher = more binding, comparable within an allelic series)"
GCGCCACC,binding signal,PAX4 [1],"9.38 upbm affinity estimate (log intensity, higher = more binding, comparable within an allelic series)"
same,binding signal,PAX4 [2],"9.4 upbm affinity estimate (log intensity, higher = more binding, comparable within an allelic series)"
same,binding signal,PAX4 [4],"9.4 upbm affinity estimate (log intensity, higher = more binding, comparable within an allelic series)"
same,binding signal,PITX2,"7.93 upbm affinity estimate (log intensity, higher = more binding, comparable within an allelic series)"
same,binding signal,PAX4 [6],"9.23 upbm affinity estimate (log intensity, higher = more binding, comparable within an allelic series)"
same,binding signal,PAX4 [7],"9.26 upbm affinity estimate (log intensity, higher = more binding, comparable within an allelic series)"
same,binding signal,PAX4 [8],"9.32 upbm affinity estimate (log intensity, higher = more binding, comparable within an allelic series)"
AATTTATA,binding signal,PAX4 [1],"11.2 upbm affinity estimate (log intensity, higher = more binding, comparable within an allelic series)"
same,binding signal,PAX4 [2],"11.4 upbm affinity estimate (log intensity, higher = more binding, comparable within an allelic series)"
same,binding signal,ALX3 [11],"8.61 upbm affinity estimate (log intensity, higher = more binding, comparable within an allelic series)"
same,binding signal,HOXD13 [21],"10.9 upbm affinity estimate (log intensity, higher = more binding, comparable within an allelic series)"
same,binding signal,PAX4 [4],"11.3 upbm affinity estimate (log intensity, higher = more binding, comparable within an allelic series)"
same,binding signal,HOXD13 [22],"11.7 upbm affinity estimate (log intensity, higher = more binding, comparable within an allelic series)"
same,binding signal,PAX4 [6],"10.6 upbm affinity estimate (log intensity, higher = more binding, comparable within an allelic series)"
same,binding signal,PAX4 [7],"10.8 upbm affinity estimate (log intensity, higher = more binding, comparable within an allelic series)"
same,binding signal,HOXD13 [23],"11.6 upbm affinity estimate (log intensity, higher = more binding, comparable within an allelic series)"
same,binding signal,HOXC9,"11.1 upbm affinity estimate (log intensity, higher = more binding, comparable within an allelic series)"
same,binding signal,PAX4 [8],"10.7 upbm affinity estimate (log intensity, higher = more binding, comparable within an allelic series)"
same,binding signal,ALX3 [17],"8.71 upbm affinity estimate (log intensity, higher = more binding, comparable within an allelic series)"
